# Several values for one entry are separate records, joined by “and”; a condition that tells them apart may be missing. Equal entries are not always repeated. Some structures have more than one record in an assay (separate samples or runs), and their calls can disagree. Activity calls are given as the source filed them. A call without a number means that no potency is given here. Unless noted, calls follow the shape of the dose curve; as a rule, active = well fitted curve in the direction sought with a large enough effect in the repeat runs; inconclusive = weak or mixed curves; inactive = no such curve, though single readings can be large; an effect the other way counts as inactive or inconclusive.
# How the values were obtained:
# [1] = qHTS assay to identify small molecule antagonists of the thyroid receptor (TR) signaling pathway - cell viability counter screen (AID 743064); also: nearly all actives have a fitted effect of over 50% in size
# Summary of the method: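 Rat GH3 pituitary tumor cells stably expressing two TR response elements driving luciferase were plated, rested 4 h, then dosed with library compounds and T3 (1 nM final). After 23.5 h at 37 °C, CellTiter-Fluor was added for 30 min and fluorescence recorded.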
# [2] = qHTS assay to identify small molecule antagonists of the thyroid receptor (TR) signaling pathway (AID 743065); also: nearly all actives have a fitted effect of over 55% in size; also: potency is read from the fitted curve at half-maximal effect
# Summary of the method: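 GH3.TRE-Luc rat pituitary cells carrying two TR response elements driving luciferase were plated for 4 h, given compound plus 1 nM T3 (final), and incubated 23.5 h at 37 C. ONE-Glo luminescence measured reporter inhibition; CellTiter-Fluor fluorescence tracked cytotoxicity.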
# [3] = test system: thyroid hormone receptor (rat, GH3 cells); assay: qHTS assay to identify small molecule agonists of the thyroid receptor (TR) signaling pathway (AID 743066; calls by dose curve)
# [4] = qHTS assay to identify small molecule antagonists of the estrogen receptor alpha (ER-alpha) signaling pathway - cell viability counter screen (AID 743074; calls by dose curve; also: nearly all actives have a fitted effect of over 45% in size)
# [5] = target: Estrogen receptor (Homo sapiens) (UniProt P03372); assay: qHTS assay to identify small molecule agonists of the estrogen receptor alpha (ER-alpha) signaling pathway (AID 743075; calls by dose curve)
# [6] = target: Estrogen receptor (Homo sapiens) (UniProt P03372); assay: qHTS assay to identify small molecule agonists of the estrogen receptor alpha (ER-alpha) signaling pathway using the BG1 cell line (AID 743079); also: nearly all actives have a fitted effect of over 20% in size
# [7] = qHTS assay to identify small molecule antagonists of the estrogen receptor alpha (ER-alpha) signaling pathway using the BG1 cell line (AID 743080; calls by dose curve;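 also: BG1 cells stimulated with 17beta-estradiol alongside compound; nearly all actives have a fitted effect of over 25% in size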; also: potency is read from the fitted curve at half-maximal effect)
# Summary of the method: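 BG1Luc4E2, endogenous ER-alpha, 4xERE-luc; 5 d charcoal-stripped FBS, phenol red free; 24 h plating; cpd + 17beta-estradiol 21.5 h, 37 C/5% CO2; CellTiter-Fluor viability 30 min, then ONE-Glo luciferase 30 min RT.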
# [8] = qHTS assay to identify small molecule antagonists of the estrogen receptor alpha (ER-alpha) signaling pathway using the BG1 cell line - cell viability counter screen (AID 743081);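 also: compound given together with 17beta-estradiol as the ER stimulus; nearly all actives have a fitted effect of over 45% in size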; also: potency is read from the fitted curve at half-maximal effect
# Aromatase (Homo sapiens) = Aromatase (Homo sapiens) (UniProt P11511); assay: qHTS assay to identify aromatase inhibitors (AID 743083); also: series mostly up to about 70 µM; nearly all actives have a fitted effect of over 55% in size
# [9] = qHTS assay to identify aromatase inhibitors - cell viability counter screen (AID 743084);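 also: cells stimulated with testosterone during compound exposure; nearly all actives have a fitted effect of over 55% in size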; also: potency is read from the fitted curve at half-maximal effect
# [10] = qHTS assay to identify small molecule that activate the aryl hydrocarbon receptor (AhR) signaling pathway - cell viability counter screen (AID 743086); also: nearly all actives have a fitted effect of over 45% in size; also: potency is read from the fitted curve at half-maximal effect
# Summary of the method: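 HepG2-AhR-luc (HG2L7.5c1) cells, 4000/well, were preincubated 5 h at 37C, exposed to compound in qHTS format for 24 hr at 37C, then given CellTiter-Fluor for 30 min; viability was read as fluorescence in the reporter wells.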
# [11] = target: Peroxisome proliferator-activated receptor gamma (Homo sapiens) (UniProt P37231); assay: qHTS assay to identify small molecule agonists of the peroxisome proliferator-activated receptor gamma (PPARg) signaling pathway (AID 743094; active = well fitted activation curve with a large enough effect in the signal ratio in the repeat runs, not every such curve was filed as active; inconclusive = weak or mixed curves, or effect the other way; inactive = no such curve, though single readings can be large or run the other way; the % refers to the signal ratio)
# Summary of the method: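 Stably transfected HEK293H cells (GeneBLAzer PPARg UAS-bla) were incubated with test substances for 17 h at 37C after a 5 h pre-incubation; beta-lactamase activity was then detected by FRET substrate fluorescence.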
# [12] = qHTS assay to identify small molecule antagonists of the peroxisome proliferator-activated receptor gamma (PPARg) signaling pathway - cell viability counter screen (AID 743194); conditions: Potency: co-treated with 50 nM rosiglitazone; also: nearly all actives have a fitted effect of over 55% in size
# Summary of the method: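 PPARg-UAS-bla HEK293H cells were plated, rested 5 h at 37 C, then treated with compounds plus rosiglitazone (50 nM final) for 17 h at 37 C; viability was then read by CellTiter-Glo luminescence after 30 min at room temperature.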
# [13] = qHTS assay for small molecule agonists of the antioxidant response element (ARE) signaling pathway (AID 743202; active = well fitted activation curve with a large enough effect in the signal ratio in the repeat runs, not every such curve was filed as active; inconclusive = weak or mixed curves, or effect the other way; inactive = no such curve, though single readings can be large or run the other way; the % refers to the signal ratio; also: potency is read from the fitted curve at half-maximal effect)
# Summary of the method: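 Read-out: LiveBLAzer B/G FRET substrate fluorescence after 2 h at room temperature, following 16 h compound treatment at 37 C of HepG2 cells carrying an ARE-driven beta-lactamase reporter.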
# [14] = qHTS assay for small molecule agonists of the antioxidant response element (ARE) signaling pathway - cell viability counter screen (AID 743203; calls by dose curve; also: nearly all actives have a fitted effect of over 55% in size; also: potency is read from the fitted curve at half-maximal effect)
# Summary of the method: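 Cells (ARE-bla HepG2, 2,000/well) receive DMSO-dissolved compounds after a 5 hrs rest. Plates incubate 16 hrs at 37C/5% CO2. CellTiter-Glo luminescence is then recorded after 30 min at room temperature.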
# [15] = qHTS assay for small molecule activators of the heat shock response signaling pathway (AID 743210; active = well fitted activation curve with a large enough effect in the signal ratio in the repeat runs, with a control signal flat, not every such curve was filed as active; inconclusive = weak or mixed curves; the % refers to the signal ratio; also: series mostly up to about 63 µM)
# Summary of the method: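 HSE-bla HeLa cells (beta-lactamase reporter under heat shock response elements) were exposed to compounds for 5 h at 37 C, then loaded with LiveBLAzer B/G FRET substrate for 2.5 h at room temperature before fluorescence reading.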
# [16] = target: Estrogen receptor (Homo sapiens) (UniProt P03372); assay: qHTS assay to identify small molecule antagonists of the estrogen receptor alpha (ER-alpha) signaling pathway (AID 743069; active = well fitted curve in the direction sought with a large enough effect in the signal ratio in the repeat runs, not every such curve was filed as active; inconclusive = weak or mixed curves, or effect the other way; inactive = no such curve, though single readings can be large or run the other way; the % refers to the signal ratio; also: potency is read from the fitted curve at half-maximal effect)
# Summary of the method: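 HEK293 cells stably carrying an ER-alpha-UAS-bla beta-lactamase reporter were pre-cultured overnight in 2% charcoal-stripped FBS medium. Test compounds in DMSO were added together with 17beta-estradiol for 18 hr at 37C. Read-out was fluorescence after 2 hr with LiveBLAzer B/G FRET substrate at room temperature.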
# [17] = target: Aryl hydrocarbon receptor (Homo sapiens) (UniProt P35869); assay: qHTS assay to identify small molecule that activate the aryl hydrocarbon receptor (AhR) signaling pathway (AID 743085);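 also: HG2L7.5c1 human HepG2 liver cells with stably integrated DRE-driven firefly reporter; series mostly up to about 70 µM; nearly all actives have a fitted effect of over 15% in size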
# Summary of the method: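 Compounds were tested in HepG2 hepatocellular carcinoma cells harbouring a stably integrated luciferase gene under control of 20 DREs. Increased reporter signal after 24 h treatment at 37C was taken as AhR activation.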
# [18] = target: Peroxisome proliferator-activated receptor gamma (Homo sapiens) (UniProt P37231); assay: qHTS assay to identify small molecule antagonists of the peroxisome proliferator-activated receptor gamma (PPARg) signaling pathway (AID 743191; calls by dose curve; also: nearly all actives have a fitted effect of over 30% in size; also: potency is read from the fitted curve at half-maximal effect)
# Summary of the method: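 GeneBLAzer PPARg UAS-bla HEK293H cells carrying a UAS-driven beta-lactamase reporter were plated at 3000 cells/well, preincubated 5 h at 37C, then given compound for 17 h at 37C; LiveBLAzer B/G FRET substrate was read after 1 h at room temperature.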
# [19] = qHTS assay for small molecule activators of the heat shock response signaling pathway - cell viability counter screen (AID 743209); also: nearly all actives have a fitted effect of over 50% in size
# Summary of the method: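 Quantitative HTS format, Tox21 10K library. HeLa cells carrying an HSE-driven beta-lactamase reporter were treated 5 h at 37 C, then assessed for viability by CellTiter-Glo luminescence.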
# Chain of Aryl hydrocarbon receptor (Homo sapiens) (P35869 whole entry, looked up): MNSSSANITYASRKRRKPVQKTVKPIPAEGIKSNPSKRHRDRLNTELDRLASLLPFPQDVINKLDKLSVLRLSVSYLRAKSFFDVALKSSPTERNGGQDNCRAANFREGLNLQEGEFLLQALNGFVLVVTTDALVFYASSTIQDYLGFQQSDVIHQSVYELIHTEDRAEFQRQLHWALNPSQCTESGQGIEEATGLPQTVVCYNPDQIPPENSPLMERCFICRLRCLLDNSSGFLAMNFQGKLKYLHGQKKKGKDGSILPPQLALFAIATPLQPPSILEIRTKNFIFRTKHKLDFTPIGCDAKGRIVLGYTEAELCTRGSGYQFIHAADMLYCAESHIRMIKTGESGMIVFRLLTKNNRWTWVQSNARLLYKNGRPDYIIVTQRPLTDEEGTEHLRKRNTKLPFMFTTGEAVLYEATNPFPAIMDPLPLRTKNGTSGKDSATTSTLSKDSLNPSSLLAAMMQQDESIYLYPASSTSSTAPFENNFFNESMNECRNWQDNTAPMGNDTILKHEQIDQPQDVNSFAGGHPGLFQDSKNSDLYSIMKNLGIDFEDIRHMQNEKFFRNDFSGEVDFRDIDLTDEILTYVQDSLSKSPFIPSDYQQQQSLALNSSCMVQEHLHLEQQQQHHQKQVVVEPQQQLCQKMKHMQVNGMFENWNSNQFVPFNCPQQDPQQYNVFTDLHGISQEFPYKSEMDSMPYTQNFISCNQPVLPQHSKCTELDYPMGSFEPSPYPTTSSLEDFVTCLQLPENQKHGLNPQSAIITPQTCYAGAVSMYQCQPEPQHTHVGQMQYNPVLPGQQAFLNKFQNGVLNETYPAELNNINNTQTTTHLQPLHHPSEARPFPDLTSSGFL
# Chain of Estrogen receptor (Homo sapiens) (P03372 whole entry, looked up): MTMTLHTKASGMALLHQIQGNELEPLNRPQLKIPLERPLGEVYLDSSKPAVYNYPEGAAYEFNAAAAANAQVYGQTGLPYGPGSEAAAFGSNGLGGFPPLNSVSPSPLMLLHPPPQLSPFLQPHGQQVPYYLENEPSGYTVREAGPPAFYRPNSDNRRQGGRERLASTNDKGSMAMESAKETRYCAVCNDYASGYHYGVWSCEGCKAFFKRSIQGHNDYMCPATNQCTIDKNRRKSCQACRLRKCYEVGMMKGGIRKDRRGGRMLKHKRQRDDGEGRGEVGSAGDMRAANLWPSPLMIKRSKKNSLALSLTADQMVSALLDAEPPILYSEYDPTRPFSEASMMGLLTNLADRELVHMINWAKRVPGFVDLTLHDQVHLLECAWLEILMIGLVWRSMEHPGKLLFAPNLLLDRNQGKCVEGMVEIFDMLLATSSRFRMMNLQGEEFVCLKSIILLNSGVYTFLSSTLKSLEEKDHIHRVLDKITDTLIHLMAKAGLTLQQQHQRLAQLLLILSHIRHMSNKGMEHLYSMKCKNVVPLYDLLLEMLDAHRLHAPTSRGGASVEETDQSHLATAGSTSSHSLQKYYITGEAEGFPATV
# Chain of Peroxisome proliferator-activated receptor gamma (Homo sapiens) (P37231 whole entry, looked up): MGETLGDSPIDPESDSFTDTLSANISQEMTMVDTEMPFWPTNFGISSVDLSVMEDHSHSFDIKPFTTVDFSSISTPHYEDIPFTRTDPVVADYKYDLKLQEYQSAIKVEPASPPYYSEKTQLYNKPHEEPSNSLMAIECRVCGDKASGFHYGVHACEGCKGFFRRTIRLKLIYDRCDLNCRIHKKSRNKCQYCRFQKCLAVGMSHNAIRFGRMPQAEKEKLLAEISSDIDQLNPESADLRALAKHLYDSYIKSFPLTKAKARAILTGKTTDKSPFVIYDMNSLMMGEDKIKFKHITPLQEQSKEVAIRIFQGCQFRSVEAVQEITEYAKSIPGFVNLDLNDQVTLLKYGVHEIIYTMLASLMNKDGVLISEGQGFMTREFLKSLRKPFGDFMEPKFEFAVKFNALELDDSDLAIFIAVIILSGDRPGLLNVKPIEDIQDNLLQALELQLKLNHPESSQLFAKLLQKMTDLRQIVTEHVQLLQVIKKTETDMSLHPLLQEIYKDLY
# Chain of Aromatase (Homo sapiens) (P11511 whole entry, looked up): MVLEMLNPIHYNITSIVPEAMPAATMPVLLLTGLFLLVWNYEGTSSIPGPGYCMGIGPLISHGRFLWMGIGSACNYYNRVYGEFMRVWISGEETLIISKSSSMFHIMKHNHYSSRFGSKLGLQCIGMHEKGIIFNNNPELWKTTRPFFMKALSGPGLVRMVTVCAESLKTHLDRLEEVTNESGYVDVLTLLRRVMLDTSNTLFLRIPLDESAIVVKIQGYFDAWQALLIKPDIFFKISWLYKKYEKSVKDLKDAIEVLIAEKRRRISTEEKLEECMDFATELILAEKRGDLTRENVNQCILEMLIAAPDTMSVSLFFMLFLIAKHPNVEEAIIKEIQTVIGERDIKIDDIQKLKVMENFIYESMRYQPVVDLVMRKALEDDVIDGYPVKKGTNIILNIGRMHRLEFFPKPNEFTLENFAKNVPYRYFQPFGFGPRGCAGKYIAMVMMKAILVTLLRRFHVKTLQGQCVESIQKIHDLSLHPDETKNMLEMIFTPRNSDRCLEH
SMILES,Potency [1],Potency [2],Potency [3],Potency [4],Potency [5],Potency [6],Potency [7],Potency [8],Potency (Aromatase (Homo sapiens)),Potency [9],Potency [10],Potency [11],Potency [12],Potency [13],Potency [14],outcome [15],Potency [16],Potency [17],Potency [18],Potency [19]
CC(=O)CCC(C)=O,inactive,inactive,inactive,inactive,inactive,inactive,inactive,inactive,inactive,inactive,inactive,inactive,inactive,inactive,inactive,inactive,,,,
O=[Se]=O,inactive,21.5 µM (active),inactive,,inactive,,,19.2 µM (active),inactive,inactive,,,,8.58 µM (active),inactive,inactive,6.12 µM [inconclusive] (active),inactive,inactive,inactive
CCOc1nc(F)cc2nc(S(=O)(=O)Nc3c(Cl)cccc3Cl)nn12,inactive,inactive,inactive,inactive,inactive,inactive,inactive,inactive,inactive,inactive,inactive,,,inactive,inactive,inactive,,inactive,inactive,inactive
O=C(Nc1ccccc1)Nc1cnns1,inactive,61.1 µM (active),inactive,inactive,inactive,,68.5 µM (active),inactive,,inactive,,inactive,inactive,,inactive,inactive,,,inactive,inactive
O=C1C(Cl)C(CCl)CN1c1cccc(C(F)(F)F)c1 (stereo not drawn),inactive,inactive,inactive,inactive,,,,inactive,inactive,inactive,inactive,inactive,inactive,,inactive,inactive,,,21.9 µM (active),inactive
O=[N+]([O-])c1ccc(F)c([N+](=O)[O-])c1,inactive,61.7 µM (active),inactive,inactive,inactive,,,18.8 µM (active) and 49 µM (active),inactive,inactive and 30.9 µM (active),inactive and 49 µM (active),inactive,,,30.9 µM (active),,,inactive,,inactive
CCC(Br)(CC)C(=O)NC(N)=O,inactive,inactive,inactive,inactive,,,,inactive,inactive,inactive,inactive,,inactive,,inactive,inactive,,inactive,inactive,inactive
O=S(=O)(Cl)c1ccccc1,inactive,inactive,inactive,inactive,,,,inactive,inactive,inactive,inactive,inactive,inactive,inactive,inactive,inactive,,inactive,inactive,inactive
CCCCOC(=O)c1ccccc1C(=O)OCc1ccccc1,inactive,inactive,inactive,inactive,,,,inactive,inactive,inactive,inactive,inactive,,inactive,inactive,inactive,,inactive,,inactive
O=C(NC(=O)c1c(F)cccc1F)Nc1ccc(OC(F)(F)C(F)OC(F)(F)F)c(Cl)c1 (stereo not drawn),inactive,inactive,inactive,inactive,,inactive,inactive,inactive,inactive,inactive,inactive,,inactive,,inactive,,,,,inactive
CC(C)(CCl)C(=O)Cl,inactive,inactive,inactive,inactive,,,,inactive,inactive,inactive,inactive,inactive,inactive,inactive,inactive,,,inactive,inactive,inactive
CC(C)N(CCC(C(N)=O)(c1ccccc1)c1ccccn1)C(C)C (stereo not drawn),inactive,inactive,inactive,inactive,,,,inactive,inactive,inactive,inactive,,,inactive,inactive,inactive,,inactive,,inactive

# — PubChem BioAssay (Tox21)
